Consider 40 compounds from PubChem BioAssay (Tox21).

The structures appear in SMILES notation. Inconclusive results are not listed. A number with no mark means an inactive call. The source made the active and inactive calls. Calls follow the shape of the full dose curve.
% is scaled to controls: 0 for no effect and ±100 for the full control effect; potency is read from the fitted curve at half-maximal effect.

The nature of the experiment: qHTS assay to identify small molecule agonists of H2AX - cell viability counter screen (AID 1224847). Also: nearly all actives have a fitted effect of over 30% in size. As to activity change, negative = cytotoxicity: top concentration of the series differs between compounds. The settings on record: CHO-K1 viability, CellTiter-Glo luminescence, 3 h; series mostly up to 154 µM; activity change, negative = cytotoxicity: at the top concentration. The text has this:
National Center for Advancing Translational Sciences [NCATS]
NIH Chemical Genomics Center [NCGC]
U.S. Environmental Protection Agency [EPA]
National Institutes of Environmental Health Sciences [NIEHS]
National Toxicology Program [NTP]
U.S. Food and Drug Administration [FDA]
HTRF phospho-H2AX (Ser139) assay (Cisbio Bioassays, US) enables the quantitative detection of the histone variant H2AX when phosphorylated on serine 139. When double-stranded DNA breaks, either by ionizing radiation or endogenous physiological processes, H2AX becomes phosphorylated at Ser139. This phospho-Ser139 serves as a sensitive biomarker for the detection of such breaks, localizing the site of DNA repair. So, HTRF phospho-H2AX Ser139 is a pertinent assay to study genome stability, the cell cycle, DNA repair, and it serves as a biomarker for cancer, and to understand aging. Wild type CHO-K1 cells were used to identify the inducers of Phospho-H2AX Ser 139 from the Tox21 compound collections. Also cytotoxicity of the Tox21 10K compound library against the CHO-K1 cell line was tested by measuring the cell viability using CellTiter-Glo assay (Promega, Madison, WI).
Tox21 Assay Protocol Summary:
The CHO-K1 cells suspended in culture medium containing 10% FBS were dispensed at 1000 cells/ 3 ul/well in 1536-well white wall/solid bottom plates (Greiner Bio-One North America, NC) using a Multidrop Combi (Thermo Fisher Scientific Inc., Waltham, MA). After the assay plates were incubated at 37C overnight, 23 nl of compounds at 15 concentrations (from 5-48 columns) or positive control (from 1 to 4 columns) were transferred to the assay plates using a Pintool station (Wako, San Diego, CA) into each well resulting in a final DMSO concentration of 0.76%. After 3hr incubation at 37C, 3 uL/well CellTiter-Glo luminescent cell viability reagent (Promega Corporation, Madison, WI) was added using a Flying Reagent Dispenser (FRD) (Aurora Discovery, CA). After incubation at room temperature for 30 min, the luminescence intensity was read using a ViewLux plate reader (PerkinElmer, Waltham, MA).
Turning to `C/C=C(/C(=C/C)c1ccc(OC(C)=O)cc1)c1ccc(OC(C)=O)cc1`, the “activity change, negative = cytotoxicity” value was 3.79% [at 70.9 µM]. `CC(C)O.CC(C)O.CCOC(=O)/C=C(\C)O.CCOC(=O)/C=C(\C)O.[Ti]`: the “activity change, negative = cytotoxicity” value was 9.57%. In the case of `CCc1cc(C2=C(C(=O)O)N(c3ccccc3C(F)(F)F)S(=O)(=O)c3ccccc32)cc2c1OCO2`, the “activity change, negative = cytotoxicity” value was -0.672%. Still for that read-out and setting: to `CC(C)(C)Cl` belongs 0.643%. For `CCC(C)c1cc(C(C)(C)C)c(O)c(C(C)(C)C)c1` (stereo not given), the “activity change, negative = cytotoxicity” value is 5.7%. Regarding `O=C(OCCCCCCOC(=O)c1ccccc1)c1ccccc1`, the “activity change, negative = cytotoxicity” value is 1.69%. On the same count and under the same terms, then `O=C(O)C1(C(=O)O)CCC1.[NH2-].[NH2-].[Pt+2]`, with -3.31% [at 70.9 µM].

As to `CCOC(=O)c1cccnc1`, the “activity change, negative = cytotoxicity” value was 1.02% [at 70.9 µM]. The same measure, in the same setting: to `CCN(CC)CCNC(=O)c1cc(Br)c(N)cc1OC` belongs -4.17% [at 70.9 µM]; to `CCCCCCCCCCCc1ccccc1`, -0.987%; to `CCC(=O)O[C@]1(C(=O)CCl)[C@@H](C)C[C@H]2[C@@H]3CCC4=CC(=O)C=C[C@]4(C)[C@@]3(F)[C@@H](O)C[C@@]21C`, 0.586% [at 70.9 µM]. Consider `CN(C)c1ccc(/C=C/c2ccc([N+](=O)[O-])cc2)cc1`, for which the activity change, negative = cytotoxicity is -2.45% [at 14 µM]. For `CN1Cc2cc(C(=O)N3CCC(C4CCNCC4)CC3)ccc2NC(CC(=O)O)C1=O` (stereo not given), the “activity change, negative = cytotoxicity” value is -6.28% [at 70.9 µM]. On the same count and under the same terms, to `CN(C)c1ccc(C(c2ccccc2)c2ccc(N(C)C)cc2)cc1` belongs 4.76%; to `C=C1[C@H]2CC[C@@H]3[C@H]2C(C)(C)CCC[C@]13C`, 0.635%. In the case of `CC(=O)c1cccc([N+](=O)[O-])c1`, the “activity change, negative = cytotoxicity” value was 1.25%. With `O=C(NCCO[N+](=O)[O-])c1cccnc1`, the “activity change, negative = cytotoxicity” value was 2.74% [at 70.9 µM]. Still for that read-out and setting: to `CC1=CC[C@H](C(C)C)C=C1` belongs -3.09%. Turning to `C[C@@H]1C[C@H]2O[C@@]3(O[C@@H]2C(C)(C)O)[C@H](O)[C@@]2(C)[C@@H]4CC[C@H]5C(C)(C)[C@@H](O[C@@H]6OC[C@@H](O)[C@H](O)[C@H]6O)CC[C@@]56C[C@@]46CC[C@]2(C)[C@@H]13`, the “activity change, negative = cytotoxicity” value was -0.809% [at 70.9 µM].

`OCCNCc1ccccc1`: the “activity change, negative = cytotoxicity” value is 0.76%. On to `CC(C)OC(=O)C(C)N(C(=O)c1ccccc1)c1ccc(F)c(Cl)c1` (stereo not given), for which the Potency was 56.6 µM (active). For `CC[N+]1(CC)CCC(=C(c2ccccc2)c2ccccc2)C1C` (stereo not given), the “activity change, negative = cytotoxicity” value was -2.28% [at 70.9 µM]. For `C=CCOC(=O)CCC1CCCCC1`, the “activity change, negative = cytotoxicity” value is 10.1%.

As to `CN1C[C@H]2c3ccccc3Oc3ccc(Cl)cc3[C@@H]2C1`, the “activity change, negative = cytotoxicity” value is 3.29% [at 70.9 µM].

Consider `CCCCC1=NC2(CCCC2)C(=O)N1Cc1ccc(-c2ccccc2-c2nn[nH]n2)cc1`, for which the “activity change, negative = cytotoxicity” value was 8.34% [at 70.9 µM]. On the same count and under the same terms, then `CNCCCN1c2ccccc2CCc2ccccc21`, with -2.49% [at 70.9 µM]. Same read-out and setting: then `CCOCC(O)COc1ccc(NC(=O)CC[S+](C)C)cc1` (stereo not given), with -0.941% [at 70.9 µM]; and `CNC(=O)CN(CCN(CCN(CC(=O)[O-])CC(=O)NC)CC(=O)[O-])CC(=O)[O-].O.[Gd+3]`, with 1.68% [at 70.9 µM]. On the same count and under the same terms, then `COC(=O)c1ccc(I)cc1S(=O)(=O)NC(=O)Nc1nc(C)nc(OC)n1`, with 1.41%. For `COc1ccc(C(=O)N2CCN(CC(=O)N3CCOCC3)CC2)cc1`, the “activity change, negative = cytotoxicity” value was 1.19% [at 70.9 µM]. The same measure, in the same setting: to `S=C([S-])NCCNC(=S)[S-].[Mn+2]` belongs 1.45%; to `COc1cccc(N(C)C(=S)Oc2ccc3c(c2)CCCC3)n1`, -13.2% [at 70.9 µM]; to `CCCCNc1ccc(C(=O)OCCOCCOCCOCCOCCOCCOCCOCCOCCOC)cc1`, -9.29% [at 70.9 µM].

With `CN(C)CCCN1c2ccccc2Sc2ccccc21`, the “activity change, negative = cytotoxicity” value is 0.998% [at 70.9 µM]. For the compound `CCOC(=O)C1=C[C@]2(CC)CCCN3CCc4c(n1c1ccccc41)[C@@H]32`, the “activity change, negative = cytotoxicity” value is -7.52% [at 70.9 µM]. Turning to `C=CC(=O)OCCOc1ccccc1`, the “activity change, negative = cytotoxicity” value is 12.5%. With `CN(C)CCN(Cc1ccc(Cl)cc1)c1ccccn1`, the “activity change, negative = cytotoxicity” value is 0.727% [at 70.9 µM]. The same measure, in the same setting: then `CCCCCCCCCCCC(=O)OC[C@@H](O)[C@H]1OC[C@H](OCCO)[C@H]1OCCO`, with -0.287%.

For the compound `CCN(CC)CCOC(=O)C(c1ccccc1)C1CCCCC1` (stereo not given), the Potency is 49.2 µM (active). With `CCCCC`, the “activity change, negative = cytotoxicity” value is -2.94%.
